This passage reports INHIBITION results from ChEMBL document CHEMBL4513216, “Probing the Open Global Health Chemical Diversity Library for Multistage-Active Starting Points for Next-Generation Antimalarials” (ACS Infect Dis, 2020).

Structures are written as SMILES. The campaign covered roughly 69,000 compounds. About 8,600 (12%) showed an effect of 50% or more. The full list was thinned out, with strong results kept by preference.

The experiment relates to Plasmodium berghei. Put plainly: Screen against P. berghei liver stage (PbLuc), transformed with Luciferase, at 10uM. It counts as functional, HepG2. The following applies: tested at 10 uM.
Take `Cc1ccc(-c2nn(-c3cccc(F)c3)cc2CN(CCO)CCO)o1`: the INHIBITION was 27.4%.

With `Cc1ccc(NS(=O)(=O)c2ccc(C#N)cc2)c(CN(C)C)c1`, the INHIBITION was -33.5%. As to `c1cc(CNCc2ccnc(N3CCCC3)c2)c2c(c1)OCCO2`, the INHIBITION worked out at 44.4%. The same measure for `Cc1cc(C)nc(N2CC=C[C@H]2C(=O)NCc2ccc3c(c2)OCO3)n1`: 25.8%; for `CCS(=O)(=O)N1CCCCC1c1nc(C(C)C)no1` (stereo not drawn): 57.3%; for `Cc1cccc(CN2C(=O)CCC23CCN(C(=O)c2ccco2)CC3)c1`: -7.28%.

For the compound `Cc1nc(CCNc2nc(N(C)C)nc3c2CCCC3)cc(=O)[nH]1`, the INHIBITION is recorded as 24.7%. The same measure for `O=C(NCc1ccc(C(=O)O)o1)c1ccc(F)cc1`: 51.1%. `Cc1[nH]c2ccc(CNc3cc(C(=O)NC(C)C)ccn3)cc2c1C`: the INHIBITION was 55.4%. For `OC(CN(Cc1ccccc1)Cc1ccncc1)c1cccs1` (stereo not drawn), the INHIBITION was 7.11%. As for `CSc1cc2c(cc1NC(=O)NCc1ccncc1)OCCO2`, the figure is 8.4%; as for `CN1CCN(C(=O)c2occc2CN2C(=O)Cc3ccccc32)CC1`, 37.9%. For `COc1ccc(OC)c(C(O)CNC(=O)Nc2ccc(F)cc2F)c1` (stereo not drawn), the INHIBITION is reported as -27%. The same measure for `Cc1ccc(-c2ncc(C(=O)N3CCCN4CCC[C@H]4C3)c(O)n2)cc1`: 15.2%; for `O=C1N(CCO)CCCC12CCN(Cc1noc(C3CCCC3)n1)C2` (stereo not drawn): 22.7%; for `Cc1noc(C)c1CC(=O)N1CCCC(Cn2ccnc2C)C1` (stereo not drawn): 44.7%.

With `O=C(NS(=O)(=O)Cc1ccc(F)cc1)C1CCOc2ccccc21` (stereo not drawn), the INHIBITION came to 50.7%.

For `O=C(O)c1nnn(-c2cccc(C(F)(F)F)c2)c1-c1ccncc1`, the INHIBITION turned out to be 65.6%. The same measure for `NC(=O)CNC(=O)c1ccc(CNCc2ccc(Cl)cc2Cl)cc1`: 48.9%; for `O=C(NCCN1CCCCC1CO)c1cc(-c2ccccc2)on1` (stereo not drawn): -7.81%; for `Cc1cnn(CC2CN(c3nc4ccccc4o3)CCO2)c1` (stereo not drawn): 44.1%. As for `FC(F)(F)c1nc(NC2CCc3ncnn3C2)c2ccccc2n1` (stereo not drawn), the figure is 2.25%. The same measure for `COc1ccc(-c2ncccc2C(=O)N2C[C@@H]3CC[C@H]2C3)cn1`: 29.1%.

As to `NC(=O)C1CCCN(C(=O)c2cccc(OCc3cscn3)c2)C1` (stereo not drawn), the INHIBITION is 24.05%. The same measure for `Cc1nccn1C1CCCN(C(=O)CCOCC(F)(F)F)C1` (stereo not drawn): 1.15%.

As for `C[C@H](NC(=O)C1CC1)c1nc2cc(-c3ccc(F)cc3)ncn2n1`, the INHIBITION is recorded as 49.6%. Regarding `N#Cc1cccc(C(=O)N2CCn3c(Cn4cncn4)cnc3C2)c1`, the INHIBITION came to -17.2%. The same measure for `CN1CCN(CCCNC(=O)CCc2nc3cc(Br)cnc3[nH]2)CC1`: 38.9%.

`CC1CCCN(CCNC(=O)c2ccn(-c3cccc(F)c3)n2)C1` (stereo not drawn): the INHIBITION is recorded as 51.1%.

As to `CC1CN(C(=O)c2ccnc(-n3cncn3)c2)c2ccccc2S1` (stereo not drawn), the INHIBITION came to -40.7%. As for `Cc1nnsc1C(=O)NCc1cccnc1N(C)C`, the figure is 51.5%; as for `COc1cccc(CN2CCCC3(CCN(C(=O)[C@H]4CCCO4)C3)C2)c1` (stereo partly drawn), 13.2%.

For the compound `Cn1c(=O)c2sccc2n(CC(=O)Nc2cccc(Cl)c2)c1=O`, the INHIBITION is listed as -25.5%. In the case of `Cc1cccc(-c2nc(C)nn2CC(=O)NC(C)C)c1`, the INHIBITION is listed as 22.3%. Turning to `O=C(O)c1c[nH]c2cc(NS(=O)(=O)c3cccc(F)c3F)ccc12`, the INHIBITION worked out at -10.1%.

With `CCN(CC)Cc1ccc(C(=O)NC2CCc3cc(Br)ccc32)o1` (stereo not drawn), the INHIBITION was found to be 36.7%.

Consider `Cc1cc(C(=O)N2CCN(c3nc4c(C(C)C)cccc4s3)CC2)no1`, for which the INHIBITION amounted to 90.4%. As for `c1cnc(-c2nc(CN3CCn4c(nnc4C4CC4)C3)cs2)nc1`, the figure is -0.219%; as for `Cn1nc(C2CCCN2)c2c(C(=O)NC3CC3)cc(C3CC3)nc21` (stereo not drawn), 40%. The same measure for `CN(C)C(=O)[C@H]1CCS(=O)(=O)[C@@H]2CN(c3ncc(F)cn3)C[C@H]12`: 54.8%.

Take `Cc1cc(NC(=O)N(CCC#N)CCCN(C)C)ccc1F`: the INHIBITION is listed as 52.6%.

For `O=C(NCCN1CCNC1=O)c1cnc(-c2cccnc2)nc1`, the INHIBITION was found to be 15.64%. The same measure for `CCOc1ccc(Cl)c(C(=O)NCCS(N)(=O)=O)n1`: 35.3%; for `CCc1nc(CN2CCCN(c3ncnc4sccc34)CC2)no1`: 95.1%; for `Cc1cc(C(=O)N2CCC3(CC2)C(=O)N(C)CCN3CC2CC2)c(C)o1`: 4.98%.

Take `c1nc2c(c(NC3CCC3)n1)CCNCC2`: the INHIBITION is 17.2%. For the compound `CC(C)(C)c1ccc(CN2C[C@H]3CC(O)C[C@H]3C2)c(OCC(N)=O)c1` (stereo partly drawn), the INHIBITION was determined as -2.85%. Take `CC(C)c1cncnc1N1CC[C@H](N2CCOCC2)[C@H](CCCO)C1`: the INHIBITION came out at 30.5%. The same measure for `O=C(CN(Cc1cccnc1)CC1CCCO1)Nc1ccc(F)cc1` (stereo not drawn): 21.6%. The same measure for `Cc1ccc(NC(=O)N2CCCC(N(C)C)C2)c(Br)c1` (stereo not drawn): 15.1%. As for `COCCN(Cc1ccco1)Cc1nc(-c2ccc(C)c(F)c2)no1`, the figure is -16.7%. For the compound `COc1cccc2c3c(c(=O)[nH]c12)CCO3`, the INHIBITION is 20.9%.

On to `CC(O)CN1CCN(Cc2csc(-c3ncccn3)n2)CC1` (stereo not drawn), for which the INHIBITION is recorded as 60.8%. As to `Cc1cnc(C)c(N2CCCC(CO)(Cc3cccc(Cl)c3)C2)n1` (stereo not drawn), the INHIBITION is recorded as 34.6%.

With `COc1cccc2c1ccn2CCNC(=O)C1CCC1`, the INHIBITION was found to be -46.8%.

With `Cn1cc(CCNCc2cc(Cl)c3c(c2)OCCO3)cn1`, the INHIBITION is reported as -9.4%. As for `COc1cc(N2C[C@@H]3COC[C@]3(C(=O)NC3CC(F)(F)C3)C2)ncn1`, the figure is 31.4%. The same measure for `Cc1nc(CN2CCN(C(=O)C(c3ccccc3C)N(C)C)CC2)no1` (stereo not drawn): 6.66%. As for `O=C(c1cocn1)N1C[C@@H]2COC[C@]2(COc2cccnc2)C1`, the figure is 43.9%; as for `Cc1ccc(C(=O)N2CC[C@H]3[C@@H]2CCC(=O)N3c2ccccc2)cn1`, 16.8%; as for `O=S1(=O)C[C@@H]2[C@H](C1)N(Cc1cc(F)cc(Cl)c1)CCN2CCO`, 58.5%.

In the case of `CCOCCNC(=O)c1cccc(S(=O)(=O)NC[C@@H]2C[C@H](F)CN2)c1`, the INHIBITION was found to be -3.87%. The same measure for `CNC(=O)[C@@]12CCO[C@@H]1CCN(Cc1ccc3c(c1)OCO3)C2`: 3.69%. The same measure for `CN(C)c1ccc(CC2CCN(c3cnccn3)C2)nn1` (stereo not drawn): 0.696%.

Consider `N#Cc1c(Cl)nsc1NCCCN1C(=O)COc2ccccc21`, for which the INHIBITION was found to be 62.4%. As to `CCN(Cc1noc(C2CCC2)n1)C(=O)c1cnc2ccccc2c1`, the INHIBITION stood at 7.44%. The same measure for `CCn1nc(C)c(-c2cncn2CCN(C)C2CCCC2)c1C`: 27.6%; for `O=C(O)C1(Oc2ccc3c(c2)OCO3)CCN(C2CCOCC2)CC1`: 31.9%.
